Experimental data: PubChem BioAssay (NCI)
The panel holds about 83,000 compounds, 20% with a hit somewhere; the sample as a whole holds those more often.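 Method: cells in 96-well plates; compound added at one concentration; 48 h incubation; percent growth measured; values under 10 scored active.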 Values without a mark were called inactive. Activity calls are given as the source filed them.

tested on: MALME-3M melanoma; test: NCI-60 one-dose screen, 48 h (100 = growth as untreated, 0 = no growth, -100 = all killed); conditions: 10 µM unless noted

Compound	growth
C=C1C(=O)O[C@H]2[C@H]1CC/C(COC(=O)NCc1[nH]nc3ccccc13)=C\CC[C@@]1(C)O[C@@H]21	-43% (active)
CC(=O)Oc1c(Cl)c(Cl)c(Cl)c(Cl)c1Cl	91.7%
CC(=O)Nc1c(Br)cc2c(c1Br)Cc1cc(Br)ccc1-2	99.2%
Cc1ccc(C(CN(C)C)C(=O)c2ccccc2)cc1 (stereo not drawn)	79.8%
CCOC(=O)C(CCCCC(NC(C)=O)(C(=O)OCC)C(=O)OCC)(NC(C)=O)C(=O)OCC	108%
O=[N+]([O-])c1ccc(SSc2ccc([N+](=O)[O-])cc2Cl)c(Cl)c1	90.8%
COc1cc(/C=C2\CN(C(=O)OC(C)(C)C)C/C(=C\c3ccc(O)c(OC)c3)C2=O)ccc1O	97.5%
O=S1(=O)NCCN1CCNc1nccc(-c2c(-c3cccc(O)c3)nc3sccn23)n1	4.99% (active)
CNCCCn1c2c(c3ccc(Cl)cc3c1=O)C(=O)c1cc(OC)cnc1-2	72.8%
O=C(/C=C/c1ccccc1)c1c[nH]c2ccccc2c1=O	43.6%
N=C(N)c1ccc(-c2ccc(-c3ccco3)o2)cc1F	-68.2% (active)
C[C@@H]1N=C(c2ccc3ccccc3c2)Nc2nc3ccccn3c2C1=O	42.3%
COc1ccc2[nH]cc(C3(c4c[nH]c5ccc(OC)cc45)C(=O)Nc4ccc(F)cc43)c2c1	80.1%
CC(=O)Nc1ccc(/C=N/N2CCCCCC2)cc1	99.7%
COc1cc(-c2nn(C(=O)NCCN3CCN(C)CC3)cc2-c2ccncc2)ccc1Cl	77.8%
COc1cc(C2CC(=O)Nc3c2cnn3C)cc(OC)c1OC (stereo not drawn)	97.7%
COc1cc2c(c(OC)c1O)C(=O)C(OC)C(c1ccc(O)c(O)c1)O2 (stereo not drawn)	52.2%
CCOC(=O)C1C(=O)C=C(c2ccccc2)CC1c1sc(N(C)Cc2ccccc2)nc1Cl (stereo not drawn)	120%
CC(C)[C@@H]1C=C2CC[C@H]3[C@](C)(CN)CCC[C@]3(C)[C@H]2CC1	60.2%
CC1(C)CN(CCNc2nccc(-c3c(-c4cccc(O)c4)nc4sccn34)n2)S(=O)(=O)N1	5.36% (active)
CCNC(=O)c1ccc2c(c1)nc(-c1ccc(Cl)cc1)n2-c1cc(C(C)(C)C)[nH]n1	34.9%
CCc1c(C)c2ccc(O)c(-c3cc(-c4ccccc4)c(C#N)c(=O)[nH]3)c2oc1=O	107%
C=C(C)[C@@H]1CC[C@]2(C(=O)NS(=O)(=O)c3ccccc3)CC[C@]3(C)[C@H](CC[C@@H]4[C@@]5(C)CC[C@H](OC(=O)NS(=O)(=O)c6ccccc6)C(C)(C)[C@@H]5CC[C@]43C)[C@@H]12	11.3%
